In assay [1] the target is Cytochrome P450 3A7 (Homo sapiens) (UniProt P24462). Nature of the assay: Cytochrome P450 family 3 subfamily A member 7 (CYP3A7) small molecule antagonists: luciferase biochemical qHTS assay (AID 1963596). Note: % is set by controls: 0 for no effect and ±100 for the full control effect; nearly all actives have a fitted effect of over 40% in size. Put shortly: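 Luminescence read-out (relative luminescence units) after 20 min with detection reagent, which stops the reaction. Enzyme, proluciferin substrate and compound preincubated 10 min, RT; NADPH regeneration system then started 1 h reaction. Ketoconazole as positive control.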

Assay [2] is described as follows: Viability qHTS for spleen associated tyrosine kinase inhibitor (SYKi) naive MV4-11 cells (AID 1963823). Note: nearly all actives have a fitted effect of over 40% in size. Note: potency is the fitted concentration of half-maximal effect. Put shortly: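 In this viability screen, compounds acted on SYK inhibitor naive MV4-11 cells for three days (72 hr, 37 C). Remaining viable cells were measured by CellTiter-Glo luminescence following a 10 min room-temperature development.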
A short description of assay [3]: Viability qHTS for spleen associated tyrosine kinase inhibitor (SYKi) drug resistant MV4-11 cells (AID 1963824). Note: nearly all actives have a fitted effect of over 35% in size. Note: potency is the fitted concentration of half-maximal effect. Put shortly: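 SYK-inhibitor-resistant MV4-11 AML cells were seeded at 500 per well onto compound and cultured 72 hours (37 °C, 5% CO2). CellTiter-Glo was then added, and after 10 min at room temperature, luminescence gave viability.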
Assay [4] is described as follows: Cellular viability qHTS for adrenocortical cancer (ACC) cell line SW-13 (AID 1963989).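 For activity (max response): cells grown in serum-free medium with ITS supplement; % is set by controls: 0 for no effect and ±100 for the full control effect.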 Note: nearly all actives have a fitted effect of over 65% in size. Note: potency is the fitted concentration of half-maximal effect. The settings on record: SW-13 ACC cells viability, CellTiter-Glo, 48 h; activity (max response): hits give low values. The essentials: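 IC50 and maximal-response values come from four-parameter logistic fits of titration data. SW-13 cells in serum-free medium received compounds (up to 46 uM final) for 48 h before CellTiter-Glo luminescence.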

Assay [5] can be described thus: Cellular viability qHTS for adrenocortical cancer (ACC) cell line NCI-H295R (AID 1963990). Note: nearly all actives have a fitted effect of over 60% in size. Note: potency is the fitted concentration of half-maximal effect. Put shortly: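 Adrenocortical carcinoma cells, suspended at 300 000 cells/mL in serum-free DMEM plus ITS, rested overnight before pin transfer of compound. After two days' incubation, ATP-dependent luminescence was recorded and curve-fitted.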

“And” between values parts separate entries of the source, which are not always exact repeats. Equal values may be shown once. Results filed as inconclusive are left out. A number with no mark means an inactive call. The source made the active and inactive calls. Calls come from the whole dose curve; as a rule, active = well fitted curve in the direction sought with a large enough effect; inconclusive = small, poorly fitted or top-dose-only effect, or another doubt; inactive = no such curve, though single readings can be large; an effect the other way counts as inactive or inconclusive.

Data on 25 compounds can be found in PubChem BioAssay (NCATS).

Chain of Cytochrome P450 3A7 (Homo sapiens) (P24462 whole entry, looked up): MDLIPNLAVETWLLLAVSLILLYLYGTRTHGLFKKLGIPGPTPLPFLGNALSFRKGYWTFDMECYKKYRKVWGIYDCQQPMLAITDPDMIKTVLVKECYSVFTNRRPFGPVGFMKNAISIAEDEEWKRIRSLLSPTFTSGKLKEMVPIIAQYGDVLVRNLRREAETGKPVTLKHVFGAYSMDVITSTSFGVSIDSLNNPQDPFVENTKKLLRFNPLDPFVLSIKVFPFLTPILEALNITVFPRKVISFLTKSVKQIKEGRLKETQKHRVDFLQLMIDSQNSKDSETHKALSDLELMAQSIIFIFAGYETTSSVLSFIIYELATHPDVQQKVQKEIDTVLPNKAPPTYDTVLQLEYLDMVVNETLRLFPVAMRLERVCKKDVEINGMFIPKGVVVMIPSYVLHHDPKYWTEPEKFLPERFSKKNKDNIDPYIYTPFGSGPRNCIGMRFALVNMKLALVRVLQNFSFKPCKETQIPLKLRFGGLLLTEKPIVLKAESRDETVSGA

With `Cc1ncc(COP(=O)(O)O)c(C=O)c1O`, the Potency result in assay [1], in assay [2], in assay [3] and in assay [5] was “inactive” each time. The activity (max response) in assay [4] is 7.84%.

Take `Cc1cc(C)c(NC(=O)CN(CC(=O)O)CC(=O)O)c(C)c1Br`: the Potency result in assay [1], in assay [2], in assay [3] and in assay [5] was “inactive” each time. Also, in assay [4], the activity (max response) was 9.39%.

Take `NS(=O)(=O)c1cc(C2(O)NC(=O)c3ccccc32)ccc1Cl` (stereo not given): the Potency result in assay [1], in assay [2], in assay [3] and in assay [5] was “inactive” in each case. Also, in assay [4], the activity (max response) is 17.7%.

With `CC(N=C(NC#N)Nc1ccncc1)C(C)(C)C` (stereo not given), the Potency entry in assay [1], in assay [2], in assay [3] and in assay [5] was “inactive” in each case. Besides, in assay [4], the activity (max response) is 1.19%.

As to `Cc1coc2ccccc2c1=O`, the Potency entry in assay [1], in assay [2], in assay [3] and in assay [5] was “inactive” throughout. The activity (max response) in assay [4] was 19.3%.

As to `CC(=O)N[C@@H](CCC(N)=O)C(=O)O`, the Potency result in assay [1], in assay [2], in assay [3] and in assay [5] was “inactive” in each case. Besides, the activity (max response) in assay [4] is 11.4%.

Turning to `C[C@H]1O[C@@H](O[C@H]2[C@@H](O)C[C@H](O[C@H]3[C@@H](O)C[C@H](O[C@H]4CC[C@@]5(C)[C@H](CC[C@@H]6[C@@H]5C[C@@H](O)[C@]5(C)[C@@H](C7=CC(=O)OC7)CC[C@]65O)C4)O[C@@H]3C)O[C@@H]2C)C[C@H](O)[C@@H]1O`, in assay [1], the Potency entry is “inactive”. Further, the Potency in assay [2] was 103 nM (active) and 118 nM (active); in assay [3], 58 nM (active) and 118 nM (active); in assay [4], 70.8 nM (active); in assay [5], 126 nM (active).

Take `CN(C)C1CCN(C(=O)c2ccc(NC(=O)Nc3ccc(-c4nc(N5CCOCC5)nc(N5CCOCC5)n4)cc3)cc2)CC1`: the Potency entry in assay [1] was “inactive”. The Potency in assay [2] is 14.6 nM (active); in assay [3], 18.4 nM (active); in assay [4] it was 251 nM (active); in assay [5] it was 2240 nM (active).

With `O=C(O)Cc1sc(-c2ccccc2)nc1-c1ccc(Cl)cc1`, the Potency entry in assay [1], in assay [2], in assay [3] and in assay [5] was “inactive” in each case. The activity (max response) in assay [4] was 0.388%.

In the case of `CN1N=C(C(N)=O)CCC1=O`, the Potency result in assay [1], in assay [2], in assay [3] and in assay [5] was “inactive” each time. Besides, in assay [4], the activity (max response) was 11.7%.

In the case of `CC(=O)Nc1ccc(C(=O)O)cc1`, the Potency entry in assay [1], in assay [2], in assay [3] and in assay [5] was “inactive” each time. In addition, the activity (max response) in assay [4] is 11.7%.

In the case of `C[C@H]1[C@H]2CC[C@H]3[C@@H]4CC=C5C[C@@H](N(C)C)CC[C@]5(C)[C@H]4CC[C@]23CN1C`, the Potency entry in assay [1], in assay [2], in assay [3] and in assay [5] was “inactive” each time. Moreover, in assay [4], the activity (max response) was -17.7%.

On to `CN(C)CCC(c1ccccc1)c1ccccn1` (stereo not given), for which the Potency entry in assay [1], in assay [2], in assay [3] and in assay [5] was “inactive” each time. Also, the activity (max response) in assay [4] was 13.1%.

With `CC(C)c1c2cc(-c3ccnc(NC4CCC(NC5CCOCC5)CC4)n3)ccc2nn1C` (stereo not given), the Potency result in assay [1] is “inactive”. Moreover, the Potency in assay [2] was 130 nM (active) and 105 nM (active); in assay [3] it was 116 nM (active) and 83.3 nM (active); in assay [4] it was 282 nM (active); in assay [5], 447 nM (active).

For the compound `CC1(C)[C@@H](OC(=O)CCC(=O)O)CC[C@]2(C)[C@H]3C(=O)C=C4[C@@H]5C[C@@](C)(C(=O)O)CC[C@]5(C)CC[C@@]4(C)[C@]3(C)CC[C@@H]12`, the Potency result in assay [1], in assay [2], in assay [3] and in assay [5] was “inactive” in each case. Further, the activity (max response) in assay [4] was 2.49%.

Take `CCn1c(=O)c(-c2ccc(Cl)cc2Cl)cc2cnc(Nc3ccc(N4CCNCC4)c(F)c3)nc21`: the Potency result in assay [1] and in assay [5] was “inactive” each time. Moreover, the Potency is 82 nM (active) and 118 nM (active) in assay [2]; 231 nM (active) and 186 nM (active) in assay [3]. Further, the activity (max response) in assay [4] was -23.5%.

`CC(=O)Nc1ccccc1`: the Potency result in assay [1], in assay [2], in assay [3] and in assay [5] was “inactive” in each case. For the same compound, the activity (max response) in assay [4] is -1.24%.

On to `CC1(C)O[C@@H]2C[C@H]3[C@@H]4C[C@H](F)C5=CC(=O)C=C[C@]5(C)[C@@]4(F)[C@@H](O)C[C@]3(C)[C@]2(C(=O)CO)O1`, for which the Potency entry in assay [1], in assay [2] and in assay [5] was “inactive” each time. In addition, the Potency in assay [3] was 20900 nM (active). For the same compound, the activity (max response) in assay [4] was -5.78% and 9.51%.

With `Cc1cc(C)cc(NC(=O)Cc2ccc(OC(C)(C)C(=O)O)cc2)c1`, the Potency entry in assay [1], in assay [2], in assay [3] and in assay [5] was “inactive” each time. Further, in assay [4], the activity (max response) was 8.53%.

On to `O=[N+]([O-])c1cncn1CCN1CCOCC1`, for which the Potency entry in assay [1], in assay [2], in assay [3] and in assay [5] was “inactive” in each case. Also, the activity (max response) in assay [4] is 13.4% and -13.9%.

In the case of `NC(=O)N1c2ccccc2C=Cc2ccccc21`, the Potency result in assay [1], in assay [2], in assay [3] and in assay [5] was “inactive” each time. For the same compound, the activity (max response) in assay [4] was 8.83%.

Turning to `CCCCCCCCCCCCCCCCCCO`, the Potency entry in assay [1], in assay [2], in assay [3] and in assay [5] was “inactive” in each case. Also, the activity (max response) in assay [4] was -0.0263%.

As for `O=C(O)Cc1cccc2ccccc12`, the Potency result in assay [1], in assay [2], in assay [3] and in assay [5] was “inactive” in each case. Besides, the activity (max response) in assay [4] is 3.96% and 12.8%.

Turning to `CCCCS(=O)(=O)N[C@@H](Cc1ccc(OCCCCC2CCNCC2)cc1)C(=O)O`, the Potency result in assay [1], in assay [2], in assay [3] and in assay [5] was “inactive” each time. The activity (max response) in assay [4] is 11.9%.

For the compound `CCOC(=O)C(=O)c1csc(NC=O)n1`, the Potency entry in assay [1], in assay [2], in assay [3] and in assay [5] was “inactive” in each case. For the same compound, the activity (max response) in assay [4] was 8.44%.
